In PubChem BioAssay (NCATS):
Results filed as inconclusive are left out. Calls of active or inactive are those of the source. Calls follow the shape of the dose curve; as a rule, active = well fitted curve in the direction sought with a large enough effect; inconclusive = small, poorly fitted or top-dose-only effect, or another doubt; inactive = no such curve, though single readings can be large; an effect the other way counts as inactive or inconclusive.

How the values were obtained:
[1] = qHTS of pediatric cancer cell lines to identify multiple opportunities for drug repurposing: Primary screen for SK-N-SH cells (AID 1347098); also: nearly all actives have a fitted effect of over 65% in size
How it was run: (§1)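 Cells (500-1,000/well) rested 5 h, then received compounds for 48 h; metabolically active cells were measured by CellTiter-Glo luminescence. Final concentrations spanned up to 46 µM (MIPE, 11-point) or 0.59 nM-46 µM (NPC, 8-point) in primary screens, 11-point in follow-ups.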

[2] = qHTS of pediatric cancer cell lines to identify multiple opportunities for drug repurposing: Primary screen for NB1643 cells (AID 1347099); also: nearly all actives have a fitted effect of over 50% in size
How it was run: (§2)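 Cells seeded at 500-1,000 cells/well in growth media, rested 5 hours at 37 degrees C, 5% CO2, then dosed; MIPE compounds at 11-point (from 0.78 nM) and NPC at 8-point (from 0.59 nM) final concentrations. Viability by CellTiter-Glo luminescence after 48 hours.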

[3] = qHTS of pediatric cancer cell lines to identify multiple opportunities for drug repurposing: Primary screen for LAN-5 cells (AID 1347100)
How it was run: (§3)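 Cells (500-1,000/well) in growth media were settled 5 h at 37 degrees C, then given compounds for 48 h. Viability was read as CellTiter-Glo luminescence. Primary runs used MIPE at 11 points (0.78 nM-46 µM) and NPC at 8 points (0.59 nM-46 µM); follow-ups used 11 points.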

[4] = qHTS of pediatric cancer cell lines to identify multiple opportunities for drug repurposing: Primary screen for OHS-50 cells (AID 1347103); also: nearly all actives have a fitted effect of over 40% in size
How it was run: as §1

[5] = qHTS of pediatric cancer cell lines to identify multiple opportunities for drug repurposing: Primary screen for RD cells (AID 1347104); also: nearly all actives have a fitted effect of over 55% in size
How it was run: as §2

[6] = qHTS of pediatric cancer cell lines to identify multiple opportunities for drug repurposing: Primary screen for MG 63 (6-TG R) cells (AID 1347105); also: nearly all actives have a fitted effect of over 50% in size
How it was run: as §2

[7] = qHTS of pediatric cancer cell lines to identify multiple opportunities for drug repurposing: Primary screen for control Hh wild type fibroblast cells (AID 1347106); also: nearly all actives have a fitted effect of over 55% in size
How it was run: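 Viability after 48 h compound treatment at 37C, 500-1,000 cells/well, read as ATP luminescence with CellTiter-Glo. Primary screens used 11-point (MIPE, 0.78 nM-46 µM) or 8-point (NPC, 0.59 nM-46 µM) final concentrations; follow-up screens used 11-point dilutions.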

[8] = qHTS of pediatric cancer cell lines to identify multiple opportunities for drug repurposing: Primary screen for Rh30 cells (AID 1347107); also: nearly all actives have a fitted effect of over 75% in size
How it was run: as §3

[9] = qHTS of pediatric cancer cell lines to identify multiple opportunities for drug repurposing: Primary screen for Rh41 cells (AID 1347108); also: nearly all actives have a fitted effect of over 70% in size
How it was run: as §2

[10] = qHTS of pediatric cancer cell lines to identify multiple opportunities for drug repurposing: Confirmatory screen for NB1643 cells (AID 1347109); also: nearly all actives have a fitted effect of over 45% in size
How it was run: as §3

[11] = qHTS of pediatric cancer cell lines to identify multiple opportunities for drug repurposing: Confirmatory screen for A673 cells (AID 1347110);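 also: cells exposed to compound for 48 h before the viability read; nearly all actives have a fitted effect of over 65% in size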
How it was run: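 A673 cells seeded at 500-1,000 cells/well, rested 5 h, then dosed; primary MIPE 11-point (0.78 nM to 46 µM), NPC (0.59 nM to 46 µM); confirmatory 11-point. CellTiter-Glo luminescence after 48 h.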

[12] = qHTS of pediatric cancer cell lines to identify multiple opportunities for drug repurposing: Confirmatory screen for SK-N-MC cells (AID 1347111);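 also: cells exposed to compound for 48 h before the readout; nearly all actives have a fitted effect of over 70% in size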
How it was run: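 Metabolically active cells were quantified by ATP-dependent luminescence (CellTiter-Glo, 15 min at room temperature) following 48 h treatment. Cells had been plated at 500-1,000 per well and settled for 5 h beforehand.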

[13] = qHTS of pediatric cancer cell lines to identify multiple opportunities for drug repurposing: Confirmatory screen for LAN-5 cells (AID 1347113); also: nearly all actives have a fitted effect of over 65% in size
How it was run: as §3

[14] = qHTS of pediatric cancer cell lines to identify multiple opportunities for drug repurposing: Confirmatory screen for NB-EBc1 cells (AID 1347115);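 also: cells exposed to compound for 48 h before the viability read; nearly all actives have a fitted effect of over 45% in size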
How it was run: as §3

[15] = qHTS of pediatric cancer cell lines to identify multiple opportunities for drug repurposing: Confirmatory screen for SJ-GBM2 cells (AID 1347116); also: nearly all actives have a fitted effect of over 60% in size
How it was run: (§4)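 Viability measured as metabolically active cells via CellTiter-Glo luminescence following 48 hours of compound exposure, 11-point dilutions in confirmatory testing. 500-1,000 cells/well plated 5 hours before dosing; controls were DMSO and 2.3 µM bortezomib.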

[16] = qHTS of pediatric cancer cell lines to identify multiple opportunities for drug repurposing: Confirmatory screen for BT-37 cells (AID 1347117); also: nearly all actives have a fitted effect of over 55% in size
How it was run: as §3

[17] = qHTS of pediatric cancer cell lines to identify multiple opportunities for drug repurposing: Primary screen for BT-12 cells (AID 1347101); also: nearly all actives have a fitted effect of over 25% in size
How it was run: as §1

[18] = qHTS of pediatric cancer cell lines to identify multiple opportunities for drug repurposing: Primary screen for Rh18 cells (AID 1347102); also: nearly all actives have a fitted effect of over 65% in size
How it was run: as §3

[19] = qHTS of pediatric cancer cell lines to identify multiple opportunities for drug repurposing: Confirmatory screen for BT-12 cells (AID 1347112); also: nearly all actives have a fitted effect of over 55% in size
How it was run: as §3

[20] = qHTS of pediatric cancer cell lines to identify multiple opportunities for drug repurposing: Confirmatory screen for DAOY cells (AID 1347114); also: nearly all actives have a fitted effect of over 65% in size
How it was run: as §4
Potency is read from the fitted curve at half-maximal effect.

SMILES | Potency [1] | Potency [2] | Potency [3] | Potency [4] | Potency [5] | Potency [6] | Potency [7] | Potency [8] | Potency [9] | Potency [10] | Potency [11] | Potency [12] | Potency [13] | Potency [14] | Potency [15] | Potency [16] | Potency [17] | Potency [18] | Potency [19] | Potency [20]
CNC(=O)c1c(F)cccc1Nc1nc(Nc2cc3c(cc2OC)CCN3C(=O)CN(C)C)nc2[nH]ccc12 | 8.57 µM (active) | 0.132 µM (active) | 0.0526 µM (active) | 0.344 µM (active) | 0.662 µM (active) | 18.7 µM (active) | inactive | 2.96 µM (active) | 0.148 µM (active) | 0.465 µM (active) | 11.7 µM (active) | 0.414 µM (active) | 0.208 µM (active) | 5.85 µM (active) | 0.928 µM (active) | 26.1 µM (active) |  |  |  | 
CN(c1ncccc1CNc1nc(Nc2ccc3c(c2)CC(=O)N3)ncc1C(F)(F)F)S(C)(=O)=O | 24.1 µM (active) | 2.35 µM (active) |  | 5.44 µM (active) | 10.5 µM (active) |  |  |  | 9.35 µM (active) |  | 3.69 µM (active) |  | 4.65 µM (active) |  |  | 7.37 µM (active) | 10.9 µM (active) | inactive | 13.1 µM (active) | 
CC1(C)O[C@@H]2C[C@@H]3[C@H]4C[C@@H](F)C5=CC(=O)C=C[C@]5(C)[C@@]4(F)[C@@H](O)C[C@]3(C)[C@]2(C(=O)CO)O1 | inactive |  | inactive | inactive |  | inactive | inactive |  |  |  | 0.0928 µM (active) | 0.293 µM (active) |  | 11.7 µM (active) |  | 0.0827 µM (active) | inactive |  | 0.0737 µM (active) | 
CCCn1c(=O)c2[nH]c(-c3cnn(Cc4cccc(C(F)(F)F)c4)c3)nc2n(CC)c1=O | inactive | inactive | inactive |  | inactive |  |  | inactive | inactive |  |  |  |  |  |  |  |  |  |  | 
NC1(Cc2ccc(Cl)cc2)CCN(c2ncnc3[nH]ccc23)CC1 | 27.1 µM (active) | 20.9 µM (active) | 18.7 µM (active) | 6.11 µM (active) | 11.8 µM (active) |  | inactive |  | 3.32 µM (active) |  |  |  |  |  |  |  |  |  |  | 
O=C(O)c1ccc2cc(-c3ccc(O)c(C45CC6CC(CC(C6)C4)C5)c3)ccc2c1 | 24.1 µM (active) | 0.372 µM (active) | 0.59 µM (active) |  | 5.26 µM (active) | 0.296 µM (active) | inactive |  | 5.9 µM (active) | 2.93 µM (active) | 2.93 µM (active) | 1.17 µM (active) | 1.47 µM (active) | 0.737 µM (active) |  | 1.47 µM (active) |  |  | inactive | 3.69 µM (active)
CC(=O)OCC(=O)[C@@]1(O)[C@H](C)C[C@H]2[C@@H]3C=C(C)C4=Cc5c(cnn5-c5ccccc5)C[C@]4(C)[C@@H]3[C@@H](O)C[C@@]21C | inactive | 13.2 µM (active) |  | 19.3 µM (active) | 16.6 µM (active) | 18.7 µM (active) |  |  | 18.7 µM (active) | 10.4 µM (active) | 13.1 µM (active) | 2.93 µM (active) | 13.1 µM (active) | 23.3 µM (active) | 13.1 µM (active) | 13.1 µM (active) | 21.7 µM (active) | 13.2 µM (active) | 32.9 µM (active) | 18.5 µM (active)
Cc1c(CN2CCN(S(C)(=O)=O)CC2)sc2c(N3CCOCC3)nc(-c3cnc(N)nc3)nc12 | 1.92 µM (active) |  | 0.0264 µM (active) | 0.0097 µM (active) |  | 0.0372 µM (active) | 0.209 µM (active) |  | 0.148 µM (active) | 1.31 µM (active) | 1.85 µM (active) | 0.827 µM (active) | 1.31 µM (active) |  |  | 2.08 µM (active) |  | 0.105 µM (active) |  | 
Cn1c2ccccc2c2c3c(c4c5ccccc5n(CCC#N)c4c21)CNC3=O | 5.41 µM (active) | 1.87 µM (active) | 5.9 µM (active) | 5.44 µM (active) |  | 14.8 µM (active) |  |  |  | 20.8 µM (active) | 4.65 µM (active) | 0.465 µM (active) |  | 23.3 µM (active) |  | 5.85 µM (active) |  |  | inactive | 
CNC(=O)CN1CCC(Oc2cc3c(Nc4cccc(Cl)c4F)ncnc3cc2OC)CC1 | 0.0607 µM (active) |  | 0.001 µM (active) | 0.001 µM (active) | 0.0026 µM (active) |  |  |  | 0.0469 µM (active) | 1.04 µM (active) | inactive | 1.47 µM (active) | 1.17 µM (active) | 4.65 µM (active) |  | 0.928 µM (active) | 0.0014 µM (active) |  | inactive | inactive
CCCNC(=O)Nc1ccc(Oc2ncnc3cc(OC)c(OC)cc23)cc1Cl | inactive | inactive |  | inactive |  |  | inactive | inactive | inactive |  |  |  |  |  |  |  | inactive | inactive |  | 
Clc1ccc2ncc(-c3cccc(NC4CNC4)n3)n2c1 | 3.41 µM (active) |  | 16.6 µM (active) |  |  | inactive | inactive |  |  |  |  |  |  |  |  |  | 8.63 µM (active) | inactive |  | 
C=CC(=O)Nc1cccc(Oc2nc(Nc3ccc(N4CCN(C)CC4)cc3)ncc2Cl)c1 | 3.83 µM (active) |  | 2.64 µM (active) | 3.06 µM (active) | 20.9 µM (active) | 7.43 µM (active) | 16.6 µM (active) | 18.7 µM (active) | 11.8 µM (active) | 8.27 µM (active) | 16.5 µM (active) | 1.31 µM (active) | 6.57 µM (active) | 18.5 µM (active) |  |  | 17.2 µM (active) | 3.72 µM (active) | 16.5 µM (active) | 18.5 µM (active)
